Experiment [1] in a line: qHTS profiling for inhibitors of Plasmodium falciparum proliferation (AID 504749).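 For activity, negative = inhibition: 0% = DMSO vehicle and full inhibition = artemisinin control.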 Note: nearly all actives have a fitted effect of over 60% in size. Note: potency is the fitted concentration of half-maximal effect. As to conditions: P. falciparum in erythrocytes, SYBR Green DNA, 72 h. An outline of the steps: (§1)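 SYBR Green fluorescence (ex 485 nm, em 535 nm) reports parasite DNA after 72 h compound exposure of infected red cells at 0.3% parasitemia, 2.5% hematocrit; signal normalized to 0.29 uM artemisinin and vehicle wells.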
On the technique in general: Quantitative high-throughput screening tests each substance at several concentrations.

Experiment [2] can be described thus: qHTS Assay for Lipid Storage Modulators (AID 1519; calls by dose curve; for activity change, negative = inhibition: % is set by controls: 0 for no effect and ±100 for the full control effect). To be noted: Drosophila S3 cells, BODIPY lipid droplet/cell ratio, laser cytometry, cells loaded with oleic acid. An outline of the steps: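 Cells seeded at 5,000 per well were treated with compounds over a concentration series and loaded with oleic acid (400 uM, as added). Lipid droplet fluorescence (488 nm excitation, 500-530 nm channel) was read by laser-scanning cytometry and normalized to 20 uM Triacsin C.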

In experiment [3] the target is Ubiquitin carboxyl-terminal hydrolase 1 (Homo sapiens) (UniProt O94782). The experiment is described as follows: Inhibitors of USP1/UAF1: Pilot qHTS (AID 504865).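 For activity change, negative = inhibition: rhodamine fluorescence freed from ubiquitin-rhodamine substrate followed over time; top concentration of the series differs between compounds; % is set by controls: 0 for no effect and ±100 for the full control effect.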 Note: nearly all actives have a fitted effect of over 35% in size. Note: potency is the fitted concentration of half-maximal effect. To be noted: purified USP1/UAF1, Ub-rhodamine cleavage fluorescence; series mostly up to 114 µM. An outline of the steps:
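USP1/UAF1 complex (1nM) preincubated with compound 15 min at room temperature, then Ub-Rho substrate (150nM final) added. Fluorescence read kinetically at 480/540 nm, 6 reads every 60 seconds. Buffer: 50mM HEPES pH 7.8, 0.5mM EDTA, 0.1 mg/ml BSA, 1mM TCEP, 0.01% Tween-20.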

In the next experiment the test system is C2A. The experiment is described as follows: qHTS profiling for inhibitors of Plasmodium falciparum proliferation (AID 504749).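 For activity, negative = inhibition: 0% = DMSO vehicle and full inhibition = artemisinin control.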 Note: nearly all actives have a fitted effect of over 60% in size. Note: potency is the fitted concentration of half-maximal effect. To be noted: P. falciparum in erythrocytes, SYBR Green DNA, 72 h; series mostly up to 12.8 µM. An outline of the steps: as §1
The next experiment relates to CP185. The experiment is described as above. As to conditions: P. falciparum in erythrocytes, SYBR Green DNA, 72 h; series mostly up to 12.8 µM. The essentials:
as §1

For the next experiment, the system named is CP201. Described as above. As to conditions: P. falciparum in erythrocytes, SYBR Green DNA, 72 h; series mostly up to 12.8 µM. The essentials: as §1
In a further experiment the test system is CP211. The description is as above. To be noted: P. falciparum in erythrocytes, SYBR Green DNA, 72 h; series mostly up to 12.8 µM. The essentials: as §1
The test system of another experiment is CP238. The description is as above. As to conditions: P. falciparum in erythrocytes, SYBR Green DNA, 72 h; series mostly up to 12.8 µM. The essentials: as §1
A further experiment relates to CP262. Described as above. As to conditions: P. falciparum in erythrocytes, SYBR Green DNA, 72 h; series mostly up to 12.8 µM. The essentials:
as §1

Another experiment relates to CP268. The experiment is described as above. As to conditions: P. falciparum in erythrocytes, SYBR Green DNA, 72 h; series mostly up to 12.8 µM. An outline of the steps: as §1
A further experiment deals with CP269. Described as above. As to conditions: P. falciparum in erythrocytes, SYBR Green DNA, 72 h; series mostly up to 12.8 µM. The essentials:
as §1

A further experiment concerns CP305. The description is as above. To be noted: P. falciparum in erythrocytes, SYBR Green DNA, 72 h; series mostly up to 12.8 µM. An outline of the steps: as §1
The next experiment concerns CP315. The experiment is described as above. As to conditions: P. falciparum in erythrocytes, SYBR Green DNA, 72 h; series mostly up to 12.8 µM. An outline of the steps: as §1
The subject of a further experiment is CP325. Described as above. To be noted: P. falciparum in erythrocytes, SYBR Green DNA, 72 h; series mostly up to 12.8 µM. The essentials:
as §1

A further experiment relates to CP329. The description is as above. To be noted: P. falciparum in erythrocytes, SYBR Green DNA, 72 h; series mostly up to 12.8 µM. An outline of the steps:
as §1

The next experiment relates to FAB9. The description is as above. As to conditions: P. falciparum in erythrocytes, SYBR Green DNA, 72 h; series mostly up to 12.8 µM. The essentials: as §1
The subject of a further experiment is JCK. The description is as above. To be noted: P. falciparum in erythrocytes, SYBR Green DNA, 72 h; series mostly up to 12.8 µM. An outline of the steps: as §1
The next experiment deals with PC15. Described as above. As to conditions: P. falciparum in erythrocytes, SYBR Green DNA, 72 h; series mostly up to 12.8 µM. The essentials: as §1
The next experiment concerns PC49. Described as above. As to conditions: P. falciparum in erythrocytes, SYBR Green DNA, 72 h; series mostly up to 12.8 µM. An outline of the steps:
as §1

The mark [4] stands for this setting: measured here: cell count channel max response.
The mark [5] stands for this setting: measured here: lipid channel max response.
The mark [6] stands for this setting: at 12.8 µM (top of the series), parasite line A.
Where [7] appears, read: at 12.8 µM (top of the series), parasite line B.

Records with an inconclusive call do not appear. Activity calls are given as the source filed them. Unless noted, calls come from the whole dose curve; as a rule, active = well fitted inhibition curve with a large enough effect; inconclusive = small, poorly fitted or top-dose-only effect; inactive = flat fitted curve, though single readings scatter.

Chain of Ubiquitin carboxyl-terminal hydrolase 1 (Homo sapiens) (O94782 whole entry, looked up): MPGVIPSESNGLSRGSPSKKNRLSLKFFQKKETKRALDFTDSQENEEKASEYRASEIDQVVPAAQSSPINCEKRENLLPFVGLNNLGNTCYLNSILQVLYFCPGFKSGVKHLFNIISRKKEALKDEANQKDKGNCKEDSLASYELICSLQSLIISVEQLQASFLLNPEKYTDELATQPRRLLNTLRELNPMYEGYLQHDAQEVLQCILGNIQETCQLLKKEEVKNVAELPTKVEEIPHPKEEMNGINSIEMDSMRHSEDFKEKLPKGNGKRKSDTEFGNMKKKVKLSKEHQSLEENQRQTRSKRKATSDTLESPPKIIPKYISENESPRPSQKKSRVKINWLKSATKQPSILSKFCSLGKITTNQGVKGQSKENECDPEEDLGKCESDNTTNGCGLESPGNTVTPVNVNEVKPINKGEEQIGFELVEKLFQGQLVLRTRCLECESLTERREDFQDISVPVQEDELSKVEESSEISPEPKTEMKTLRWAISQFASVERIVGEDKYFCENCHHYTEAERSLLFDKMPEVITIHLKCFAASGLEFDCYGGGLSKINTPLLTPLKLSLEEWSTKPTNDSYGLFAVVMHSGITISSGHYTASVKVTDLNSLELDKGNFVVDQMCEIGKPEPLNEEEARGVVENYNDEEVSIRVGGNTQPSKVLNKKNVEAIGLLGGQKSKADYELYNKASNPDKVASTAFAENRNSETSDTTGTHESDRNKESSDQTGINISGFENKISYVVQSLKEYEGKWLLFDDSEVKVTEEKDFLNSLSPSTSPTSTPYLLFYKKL

Consider `CN(C/C=C\c1ccccc1)Cc1cccc2ccccc12`, for which the activity, negative = inhibition in [1] (at 28.7 µM (top of the series), parasite line A) is 18.6% (inactive); in experiment [1] (at 28.7 µM (top of the series), parasite line B) it was 9.39% (inactive).
Consider `Clc1ccc([C@H](Cn2ccnc2)OCc2c(Cl)cccc2Cl)c(Cl)c1`, for which, in experiment [1] (parasite line B), the Potency was 3160 nM (active).
For `CC(C)(C)NC(=O)[C@@H]1C[C@H]2CCCC[C@@H]2CN1C[C@H](O)[C@H](Cc1ccccc1)NC(=O)[C@@H](CC(N)=O)NC(=O)c1ccc2ccccc2n1`, the activity change, negative = inhibition in experiment [2] (at 25.7 µM (top of the series)) is -0.923% (inactive). The max response is 1.41% in experiment [2] (setting [4]) and -0.968% in experiment [2] (setting [5]).
In the case of `COc1cc(N[C@@H](C)CCCN)c2ncccc2c1`, the activity change, negative = inhibition in experiment [2] (at 25.7 µM (top of the series)) was -1.31% (inactive). For the same molecule, the max response in experiment [2] (setting [4]) was -0.938%; in [2] (setting [5]), -2.77%. Also, the Potency in experiment [3] was 3980 nM (active); in experiment [1] (parasite line A) it was 1580 nM (active); in experiment [1] (parasite line B), 2820 nM (active); with C2A it was 2820 nM (active); with CP185, 2000 nM (active); with CP201 it was 4550 nM (active). The Potency was 2280 nM (active) in the experiment with CP211; 2240 nM (active) with CP238; 1280 nM (active) with CP262; 1610 nM (active) in the experiment with CP268; 1810 nM (active) with CP269; 1810 nM (active) with CP305. For the same molecule, the Potency is 5730 nM (active) in the experiment on CP315; 2030 nM (active) in the experiment with CP325; 3610 nM (active) in the experiment with CP329; 891 nM (active) in the experiment with FAB9; 3980 nM (active) in the experiment on JCK; 1000 nM (active) with PC15. Also, the Potency in the experiment with PC49 was 2240 nM (active).
`CC=C(/C(=C/C)c1ccc(O)cc1)c1ccc(O)cc1`: the activity change, negative = inhibition in [2] (at 25.7 µM (top of the series)) is -3.26% (inactive). For the same molecule, the results for the max response in experiment [2] (setting [4]) and in experiment [2] (setting [5]) were -14.6% and -18.3%, respectively. Besides, the activity, negative = inhibition was -1.05% (inactive) in experiment [1] (setting [6]) and -9.06% (inactive) in [1] (setting [7]). The Potency result in the experiment on C2A, with CP185, with CP201, in the experiment with CP211, in the experiment on CP238 and in the experiment on CP262 was “inactive” throughout. Further, the Potency entry in the experiment on CP268, in the experiment on CP269, in the experiment with CP305, in the experiment on CP315, in the experiment on CP325 and with CP329 was “inactive” throughout. Also, the Potency entry with FAB9, in the experiment with JCK, with PC15 and in the experiment with PC49 was “inactive” in each case.
As to `CN1[C@H](CC(=O)c2ccccc2)CCC[C@H]1C[C@@H](O)c1ccccc1`, the activity change, negative = inhibition in experiment [2] (at 57.5 µM (top of the series)) was -2.41% (inactive). The max response in experiment [2] (setting [4]) was -11.7%; in experiment [2] (setting [5]), -13.6%.
`CCOC(=O)Oc1c(OC)cc(C(=O)O[C@H]2C[C@H]3CN4CCc5c([nH]c6cc(OC)ccc56)[C@@H]4C[C@H]3[C@@H](C(=O)OC)[C@@H]2OC)cc1OC`: the activity change, negative = inhibition in experiment [2] (at 25.7 µM (top of the series)) is -4.31% (inactive). Besides, the max response in experiment [2] (setting [4]) was -12.6%; in experiment [2] (setting [5]), -12.3%. The Potency result in experiment [3] is “inactive”. For the same molecule, the Potency in experiment [1] (parasite line A) was 4470 nM (active).
For `CCC(C)(C)C(=O)O[C@@H]1C[C@H](C)C=C2C=C[C@H](C)[C@@H](CC[C@H]3C[C@@H](O)CC(=O)O3)[C@H]21`, the activity change, negative = inhibition in experiment [2] (at 25.7 µM (top of the series)) was -9.23% (inactive). Besides, the max response in experiment [2] (setting [4]) is -10.9%; in experiment [2] (setting [5]), -20.7%. For the same molecule, the activity, negative = inhibition in experiment [1] (setting [6]) was -15.1% (inactive). The Potency entry in the experiment on C2A, in the experiment on CP185, with CP201, with CP211, in the experiment with CP238 and in the experiment on CP262 was “inactive” each time. Moreover, the Potency entry in the experiment with CP268, in the experiment on CP269, in the experiment on CP305, with CP315, in the experiment with CP325 and in the experiment on CP329 was “inactive” each time. Also, the Potency entry in the experiment with FAB9, in the experiment with JCK, with PC15 and with PC49 was “inactive” throughout.
Take `O=C(OC[C@@H](O)CO)c1ccccc1Nc1ccnc2cc(Cl)ccc12`: the activity change, negative = inhibition in experiment [2] (at 25.7 µM (top of the series)) is -2.54% (inactive). In addition, the max response was found to be 9.55% in [2] (setting [4]) and 3.2% in experiment [2] (setting [5]). The figures for the activity, negative = inhibition in experiment [1] (setting [6]) and in experiment [1] (setting [7]) were -14.6% (inactive) and -22.4% (inactive), respectively. Besides, the Potency result in the experiment with C2A, with CP185, in the experiment on CP201, in the experiment with CP211, with CP238 and in the experiment with CP262 was “inactive” each time. For the same molecule, the Potency entry in the experiment with CP268, with CP269, with CP305, in the experiment with CP315, in the experiment on CP325 and in the experiment with CP329 was “inactive” each time. Also, the Potency entry in the experiment with FAB9, with JCK, in the experiment on PC15 and with PC49 was “inactive” in each case.

The record behind these values is PubChem BioAssay (NCATS).
